Results: PubChem BioAssay (NCATS)
Several values for one entry are separate records, joined by “and”; a condition that tells them apart may be missing. Equal values may be shown once. Records with an inconclusive call do not appear. Unmarked numbers belong to inactive results. The call rests on the fitted dose curve; in most records, active means well fitted activation curve with a large enough effect in the signal ratio; inconclusive means small, poorly fitted or top-dose-only effect, or a change in a side signal; inactive means flat fitted curve, though single readings scatter; the % refers to the signal ratio.

Assay: qHTS assay for small molecule activators of the nuclear factor-kappa B (NF-kB) signaling pathway (AID 651749); further: series mostly up to about 77 µM; % of control where 0% means no effect
Details: NF-kB-bla ME-180 cells, beta-lactamase FRET ratio, 16 h; stronger effect = higher value
Description: National Center for Advancing Translational Sciences [NCATS] NIH Chemical Genomics Center [NCGC] U.S. Environmental Protection Agency [EPA] National Institutes of Environmental Health Sciences [NIEHS] National Toxicology Program [NTP] Assay Overview: Transcription factors and their stimulated target gene expression play pivotal roles across many cellular processes including responses to environmental stimuli. Proper regulation of associated pathways is critical to maintain cell health and function. Constitutive activation of transcription factor pathways has been implicated in tumors as it may block cellular functions such as apoptosis and lead to invasion and metastasis. One important transcription factor that stimulates gene expression in response to cytokines, UV radiation, and other stimuli is nuclear factor-kappa B (NF-kB). To measure activation of the NF-kB pathway, the NF-kB-bla ME-180 cell line stably expressed beta-lactamase reporter gene under the regulation of a NF-kB response element was obtained from Invitrogen. This assay allows measurement of the NF-kB pathway activity induced by compounds in a ME-180 cell line. This system quantitates NF-kB activity using a FRET-based assay system where beta-lactamase expression disrupts FRET, allowing for fluorescent measurement of activity.
Assay Protocol Summary: For toxicology screening, 2,000 cells in 5 uL/well were dispensed into black, clear-bottom 1536-well plates using a Multidrop Combi (Thermo Scientific) dispenser. Following transfer of 23 nL compound or DMSO vehicle by a pin tool, the plates were incubated 16 hr at 37C and 5% CO2.

Compound	activation
Cc1ccc(S(=O)(=O)NC(=O)NN2CCCCCC2)cc1	-1.9%
C[C@]12CCC(=O)C=C1CC[C@@H]1[C@@H]2C(=O)C[C@@]2(C)[C@H]1CC[C@]2(O)C(=O)CO	-0.64%
Nc1ncn([C@@H]2O[C@H](CO)[C@@H](O)[C@H]2O)c(=O)n1	-3.34% and -0.684%
O=C(O)CCCCCCCC(=O)O	0.884%
CC(=O)Nc1nnc(S(N)(=O)=O)s1	1.13%
CCCCOCCOCCOCc1cc2c(cc1CCC)OCO2	-2.78% and 0.8%
O=c1[nH]c(=O)n([C@H]2C[C@H](O)[C@@H](CO)O2)cc1Br	0.708%
NC(=O)N1c2ccccc2C=Cc2ccccc21	-0.533% and -3%
CC(C)(Oc1ccc(CCNC(=O)c2ccc(Cl)cc2)cc1)C(=O)O	-0.302%
CC(=O)[C@@]1(O)CC[C@H]2[C@@H]3CCC4=CC(=O)CC[C@]4(C)[C@H]3CC[C@@]21C	0.354%
